# Source: PubChem BioAssay (EPA / NIEHS)
# “And” between values parts separate entries of the source, which are not always exact repeats. Identical values can stand only once. Where a structure was tested more than once in an assay, its records may differ in their call. The source made the active and inactive calls. How the source made its calls: active means hit-call score of the fitted dose curve at least 0.9, where 1 is the maximum; inactive means score below 0.9.
# Read-out: Interleukin-1 alpha (IL1a), IL1A (gene 3552)
# Experiment: BSK_KF3CT_IL1a: BioMAP Diversity Plus: KF3CT Assay for Interleukin-1 alpha (IL1a) Biomarker Activity (AID 2283070)
# Details: primary human keratinocytes with fibroblasts; actives raise or lower the signal
# Method: BSK_KF3CT is a cell-based, multiplexed-readout assay that uses keratinocytes and foreskin fibroblasts, a human skin primary cell co-culture, with measurements taken at 24 hours after chemical dosing in a 96-well plate.BSK_KF3CT_IL1a is an assay component measured in the BSK_KF3CT assay. It measures IL-1a antibody related to regulation of gene expression using ELISA technology.Data from the assay component BSK_KF3CT_IL1a was analyzed into 1 assay endpoint. This assay endpoint, BSK_KF3CT_IL1a, was analyzed with bidirectional fitting relative to DMSO as the negative control and baseline of activity. Using a type of binding reporter, gain or loss-of-signal activity can be used to understand changes in the signaling as they relate to the gene IL1A. Furthermore, this assay endpoint can be referred to as a primary readout, because this assay has produced multiple assay endpoints where this one serves a signaling function. To generalize the intended target to other relatable targets, this assay endpoint is annotated to the cytokine intended target family, where the subfamily is interleukins.
# The levels of cell surface (or secreted, indicated by the prefix "s") biomarker endpoints were measured by ELISA. Overt cytotoxicity to cells in confluent adherent cultures (all systems other than the BT system) was assessed by measuring total protein levels using sulforhodamine B (SRB) staining in parallel cultures at the time of biomarker measurements, indicated as SRB endpoints. For proliferation assays for adherent cell types, individual cell types are cultured at sub-confluence and relative cell numbers quantified by SRB staining at time points optimized for each system (48 h: 3C and CASM3C systems; 72 h: BT and HDF3CGF systems; 96 h: SAg system). SRB was performed by staining cells with 0.1% SRB after fixation with 10% TCA and reading wells at 560 nm.Viability and proliferation of PBMC (T cells) was quantified by Alamar Blue reduction for the SAg and BT systems. For PBMC viability (referred to as PBMC Cytotoxicity within the assay endpoint names), cells were plated (75,000/well in a 96-well plate) and then chemical samples added for 1 h before addition of activators, SEB and TSST-1 (20 ng/mL final concentration each). Cells were incubated for 90 h. Then, Alamar Blue (20 uL/well) (Invitrogen, Cat DAL1100) was added for 6 h, and the plates were read with a fluorescence microplate reader at 546/580 nm (excitation/emission). For PBMC proliferation, cells were plated and activated as above but incubated for only 16 h prior to addition of Alamar Blue. Plates were read after 6 h.
Structure (SMILES),AC50,outcome
Cc1ccc(S(=O)(=O)C(I)I)cc1,2.47 µM (active),–
CCN(CC)c1ccc2c(c1)Oc1cc(N(CC)CC)ccc1C21OC(=O)c2ccccc21,–,inactive
O=S(=O)(OCC(F)(F)F)C(F)(F)C(F)(F)C(F)(F)C(F)(F)F,–,inactive
O=C=Nc1cccc2c(N=C=O)cccc12,–,inactive
NC(=O)C(F)(F)C(F)(F)C(F)(F)C(F)(F)C(N)=O,–,inactive
O=C(O)C(F)(F)C(F)(F)C(F)(F)C(F)(F)C(F)(F)C(F)(F)C(F)F,–,inactive
NCC(F)(F)C(F)(F)C(F)(F)C(F)(F)C(F)(F)C(F)(F)F,–,inactive
C[Si](Cl)(Cl)CCC(F)(F)C(F)(F)C(F)(F)C(F)(F)C(F)(F)C(F)(F)F,–,inactive
CCOC(=O)CC(=O)C(F)(F)C(F)(F)F,–,inactive
FC(F)(F)C(F)(F)C(F)(F)CC1CO1 (stereo not given),–,inactive
NS(=O)(=O)C(F)(F)C(F)(F)C(F)(F)C(F)(F)C(F)(F)C(F)(F)F,–,inactive
NC(=O)C(F)(F)C(F)(F)C(F)(F)C(F)F,–,inactive
CC(C)(C)c1cc(CCC(=O)NCCCCCCNC(=O)CCc2cc(C(C)(C)C)c(O)c(C(C)(C)C)c2)cc(C(C)(C)C)c1O,–,inactive
CCN(CC)c1ccc(N=Nc2ccccc2)cc1,–,inactive
CCN(CC)c1ccc(C=O)cc1,–,inactive
O=S(=O)(O)CCC(F)(F)C(F)(F)C(F)(F)C(F)(F)C(F)(F)C(F)(F)C(F)(F)C(F)(F)F,7.84 µM (active),inactive
C[C@]12CC[C@H]3C(=CCc4cc(O)ccc43)[C@@H]1CCC2=O,–,inactive
OCCCC(F)(F)C(F)(F)C(F)(F)C(F)(F)C(F)(F)C(F)(F)C(F)(F)C(F)(F)F,11 µM (active) and 8.25 µM (active),–
CO[Si](C)(CCC(F)(F)C(F)(F)C(F)(F)C(F)(F)C(F)(F)C(F)(F)F)OC,–,inactive

Structure (SMILES),AC50,outcome
COC(F)(C(F)F)C(F)(F)F (stereo not given),–,inactive
CCOC(C=C(C)CCC=C(C)C)OCC,26 µM (active),–
CN(C(=O)C(F)(F)C(F)(F)C(F)(F)F)[Si](C)(C)C,–,inactive
OCC(F)(F)C(F)(F)C(F)(F)CO,–,inactive
OCC(F)(F)C(F)(F)C(F)(F)C(F)(F)C(F)(F)C(F)(F)C(F)(F)C(F)(F)CO,50.4 µM (active),inactive
O=C(F)C1(F)C(F)(F)C(F)(F)C(F)(F)C(F)(F)C1(F)F,–,inactive
O=C(O)C(F)(F)C(F)(F)C(F)(F)C(=O)O,–,inactive
CCN(CCO)S(=O)(=O)C(F)(F)C(F)(F)C(F)(F)C(F)(F)C(F)(F)C(F)(F)C(F)(F)C(F)(F)F,20.8 µM (active) and 30 µM (active),–
NC(=O)C(F)(F)C(F)(F)C(F)(F)F,–,inactive
NC(=O)C(F)(F)C(F)(F)C(F)(F)C(F)(F)C(F)(F)C(F)(F)C(F)(F)F,–,inactive
O=C(c1ccccc1)c1ccc(O)cc1O,–,inactive
CCN(CC)c1ccc(C=O)c(O)c1,–,inactive
OC(O)C(F)(F)C(F)(F)F,–,inactive
C=C(C)C(=O)OCC(F)(F)C(F)(F)C(F)(F)C(F)F,–,inactive
Cc1cc(O)c(C(C)(C)C)cc1C(C)(C)C,4.04 µM (active),–
O=C1C=CC(=O)N1c1ccc(Cc2ccc(N3C(=O)C=CC3=O)cc2)cc1,2.69 µM (active),–
CCN=C1C=CC(=C(c2ccc(N(CC)CC)cc2)c2ccc(N(CC)CC)cc2)c2ccccc21,2.69 µM (active) and 2.13 µM (active),–
O=C(O)C(F)(F)OC(F)(F)C(F)(F)OC(F)(F)C(F)(F)OC(F)(F)F,–,inactive
NC(O)(C(F)(F)F)C(F)(F)F,–,inactive
